# High-throughput results as filed in PubChem.
# HCV inhibitor: HCV inhibition; Potency, µM (series often up to 41.8 µM), inactives show at the highest dose activity change, negative = inhibition, most hits filed as inhibitors; Huh7.5.1 HCVcc-Cre infection, luciferase reporter, 44 h; hit rate 3.4% among 340,000; AID 651820; further: potency means the concentration at half of the fitted maximal effect; on the % scale 0 is the no-effect control and ±100 the full control effect
#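 After 44 h co-culture of compound, cells and HCVcc-Cre (~0.5 moi), substrate is added for 15 min at room temperature and luciferase measured over 15 sec. Cells were seeded at 1,000/well and pre-cultured 4 h.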
# SARS PLP yeast: blocks SARS-CoV papain-like protease in a yeast assay | Potency, µM (top dose mostly 32.9 µM), for the others: at the highest dose activity, positive = growth rescue, most hits filed as activators | S. cerevisiae expressing SARS-CoV PLpro, growth rescue | AID 485353 | hit rate 0.19% among 330,000; calls by dose curve; further: potency means the concentration at half of the fitted maximal effect; 0% is about no effect; nearly all actives have a fitted effect of over 55% in size
# HCMV antiviral: human cytomegalovirus inhibition | HFF cells, HCMV-luciferase reporter, 72 h; stronger effect = lower value | activity change, negative = inhibition, % at 57.5 µM | hit rate 4.5% among 410,000 | AID 1259415; in the data active means activity change below about -60%; inconclusive means no clear call, values can overlap the other calls; inactive means above about -39%; further: on the % scale 0 is the no-effect control and ±100 the full control effect
#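 Two compound doses tested in HFFs infected with HCMV-luciferase, MOI 1 PFU/cell, 72 h at 37C. Lysate luminescence read with OneGlo; data normalized against buffer-only and 10uM Salinomycin inhibitor controls.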
# Pf growth 48h: inhibits P. falciparum growth in the first generation, 48 h | AID 504832 | hit rate 5.9% among 310,000 | P. falciparum luciferase growth in erythrocytes, 48 h | Potency, µM (titrated, usually from 28.7 µM), without a hit: at the top dose activity change, negative = inhibition, most hits filed as inhibitors; further: potency means the concentration at half of the fitted maximal effect; on the % scale 0 is the no-effect control and ±100 the full control effect
#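 Luminescence readout; reporter = integrated firefly luciferase in P. falciparum. RBC culture at 2% hematocrit, 0.1% parasitemia final, 37 C/5% CO2; decreased signal taken as growth inhibition.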
# Sm TGR inh: S. mansoni TGR enzyme inhibition; Q962Y6; Potency, µM (series often up to 114 µM), for inactives: at the highest dose activity change, negative = inhibition, most hits filed as inhibitors; AID 485364; purified TGR, DTNB reduction, TNB absorbance 405 nm; hit rate 3% among 360,000; further: potency means the concentration at half of the fitted maximal effect; on the % scale 0 is the no-effect control and ±100 the full control effect; nearly all actives have a fitted effect of over 60% in size
#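 Kinetic colorimetric format: TGR-catalysed, NADPH-driven DTNB reduction monitored via TNB absorbance. Enzyme dispensed at 20 nM; compound exposure 15 min at room temperature before reaction start.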
# Pf growth 96h: P. falciparum growth inhibition at 96 hours | hit rate 6.9% among 320,000 | Potency, µM (doses to about 28.7 µM), for the others: at the highest dose activity change, negative = inhibition, actives largely listed as inhibitors | AID 504834 | P. falciparum luciferase reporter growth, 96 h; further: potency means the concentration at half of the fitted maximal effect; on the % scale 0 is the no-effect control and ±100 the full control effect
#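 Cell-based qHTS: luciferase-tagged P. falciparum in erythrocytes (2% hematocrit, 0.05% parasitemia final) incubated with compounds for 96 hours, 37 C, 5% CO2; luciferase detection reagent then added and luminescence measured.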
# Numbers without * were called inactive; ? = inconclusive; . = no result given; [ ] = another dose, or the depositor's remark. The list is not random: actives were taken first. Their share in the collection is about 15%. Unless noted, the call rests on the fitted dose curve; in most records, active means well fitted curve in the direction sought with a large enough effect; inconclusive means small, poorly fitted or top-dose-only effect, or another doubt; inactive means no such curve, though single readings can be large; an effect the other way counts as inactive or inconclusive.
SMILES,HCV inhibitor,SARS PLP yeast,HCMV antiviral,Pf growth 48h,Sm TGR inh,Pf growth 96h
CC(C)(C)NC(=O)C(c1ccncc1)N(C(=O)Cn1nnc(-c2ccc(F)cc2)n1)c1cccc(F)c1 (stereo not given),-1%,1%,17,?,-1%,0%
COc1ccccc1NC(=S)NC(=O)c1ccc(Cn2cc(Br)cn2)cc1,?,2%,-36,?,-18%,-102%
Cc1sc2ncnc(SCC(=O)N3CCOCC3)c2c1C,-6%,4%,-3,-10%,0%,0%
COc1cccc(CNC(=O)C(c2ccc(Cl)cc2)C(C)C)c1 (stereo not given),14%,11%,-10,9.3µM*,-3%,6.6µM*
OC[C@H]1O[C@@H](n2cnc3c(Nc4ccccc4)ncnc32)[C@H](O)[C@@H]1O,2%[8.37 µM],-1%,72,-15%,9%,-10%
O=c1c(C(c2c(O)nc3n(c2=O)CCS3)c2cccc3ccccc23)c(O)nc2n1CCS2,4%,1%,-3,-1%,?,67%
O=C1c2cccc3cccc(c23)C(=O)N1CC1CCN(S(=O)(=O)c2ccccc2)CC1,-26%,.,-26,.,.,.
COc1ccc2c(c1)CCc1c(C(=O)Nc3cc(OC)c(Cl)cc3OC)noc1-2,.,.,7,.,-8%,.
CC[C@]12c3[nH]c4ccccc4c3CCN1C(=O)C(CC(=O)NCC13CC4CC(CC(C4)C1)C3)C[C@@H]2C(=O)N1CCN(C(=O)c2ccco2)CC1 (stereo not given in full),11µM*,-3%,-23,.,.,.
CC1(C)CC(NC(=O)c2cccc(S(=O)(=O)N(Cc3ccccc3)c3ccccc3)c2)CC(C)(C)N1,2.2µM*,-4%,-18,10µM*,0%,13µM*
CC[C@H]1OC(=O)[C@H](C)[C@@H](O[C@H]2C[C@@](C)(OC)[C@@H](O)[C@H](C)O2)C(C)[C@@H](O[C@@H]2O[C@H](C)C[C@H](N(C)C)[C@@H]2O)[C@](C)(OC)C[C@@H](C)C(=O)[C@H](C)[C@@H](O)[C@]1(C)O (stereo not given in full),.,.,.,13µM*,.,1.3µM*
Cc1ccc(-c2nc(SCC(=O)NCC3CCCO3)c(-c3ccccc3)[nH]2)cc1 (stereo not given),?,7%,-21,-3%,-8%,?
CC(C)(C)C(=O)Nc1cccc(S(=O)(=O)NC2=NCCC2)c1,?,-6%,?,-5%,-6%,15%
O=C(c1ccco1)N1CCN(c2nc(C3CC3)nc3c2nnn3Cc2ccccc2Cl)CC1,?,-3%,-36,6.6µM*,1%,-6%
CCc1ccc(NC(=S)NC2CCN(Cc3ccccc3)CC2)cc1,?,-9%,-77*,0%,-15%,0%
Cn1c2c(c(=O)n(C)c1=O)C(C(F)(F)F)(C(F)(F)F)N=C(CCC1CCCCC1)N2,?,-44%,-103*,?,8%,12µM*
Cc1nc2ccccc2c(=O)n1/N=C/c1ccc(C(C)C)cc1,25µM*,-3%,-18,42%,-13%,50%
Nc1ccc2c(c1)C(=O)c1ccc(Cl)cc1-2,?,.,16,.,.,.
COc1cc(C(C(=O)NCc2ccccc2)N(C(=O)c2snc(C(N)=O)c2N)C2CCCC2)cc(OC)c1OC (stereo not given),-18%,0%,-36,13µM*,-4%,4.7µM*
CCC(Oc1ccccc1)C(=O)Nc1ccccc1N1CCCCC1 (stereo not given),?,-2%,5,-11%,2%,89%
Cc1ccc(OCC(=O)c2ccc(Cl)s2)c([N+](=O)[O-])n1,-8%,2%,56,257%,3.5µM*,11%
C#Cc1ccc([C@@H]2C=C(C(=O)N3CCN(Cc4ccccc4)CC3)O[C@H](OCC)[C@H]2CCCO)cc1,?,0%,-16,?,?,6.6µM*
CS(=O)(=O)N(CC(=O)N1CCCC1)Cc1ccc(Cl)cc1,0%,19%,-11,12%,-7%,-4%
COC(=O)CCC(=O)Nc1ccc(S(=O)(=O)N2CCc3ccccc32)cc1,-6%,-3%,-4,4%,7%,0%
COc1ccc(CNC(=O)c2cc3c(-c4ccccc4F)nn(C)c3s2)cc1,.,.,-16,.,10%,.
SMILES,HCV inhibitor,SARS PLP yeast,HCMV antiviral,Pf growth 48h,Sm TGR inh,Pf growth 96h
COc1cccc(S(=O)(=O)NCc2ccc(C(=O)Nc3ccc(Cl)c(Cl)c3)cc2)c1,?,20%,?,.,4%,?
CCNc1ccc(C(=O)NN=C2CCCC2)cc1[N+](=O)[O-],-12%,1%,-12,0%,60%,?
COc1cc(SC)ccc1C(=O)Nc1ccc(C)cc1,?,-3%,54,-9%,0%,?
O=C1C(=Cc2cccs2)Oc2ccccc21,-3%,.,-69*,.,.,.
O=c1oc2ccccc2cc1-c1cn2ccccc2n1,?,-3%,-63*,2%,-32%,-21%
CN1CCN(C(c2cccnc2)c2ccc3cccnc3c2O)CC1 (stereo not given),?,-10%,.,?,0.25µM*,.
COc1ccc(CCNC(=O)CSc2nnc(CNC(=O)c3cc(OC)c(OC)c(OC)c3)o2)cc1OC,8%,0%,-2,12%,0%,0%
COc1ccc2c(c1OC)C(=O)OC2N1C(=O)CC[C@H]1C(=O)NCC1CCCO1 (stereo not given in full),0.56µM*,-5%,1,1%,6%,26%
CC1=C(C(=O)OC2CCCC2)C(c2ccccc2Cl)CC(=O)N1 (stereo not given),.,.,-29,.,-3%,.
CCOc1ccccc1CNC(=O)C1CCN(C2=NS(=O)(=O)C(c3ccc(C)c(C)c3)=C2C)CC1,.,.,-8,.,3%,.
CC1Cc2nc(SCC(=O)NCC3CCCO3)n(Cc3ccccc3)c(=O)c2S1 (stereo not given),11%,1%,.,15µM*,-19%,33%
O=C(N/N=C/c1ccc[nH]1)c1ccccc1OCc1ccc(F)cc1,-22%,-3%,?,-5%,5%,-10%
Cc1cc(OC(C)C(=O)NCc2cccnc2)c2c3c(c(=O)oc2c1)CCC3 (stereo not given),?,-2%,0,?,2%,10µM*
CCCCN=c1scc(-c2ccc3c(c2)NC(=O)CO3)n1N=C1CCCC1,7.9µM*,6%,-76*,.,?,9.3µM*
CN(C)CCCNc1nc(N)c([N+](=O)[O-])c(NC2CCCCC2)n1,-28%,0%,0,-20%,12%,-28%
CCn1nc(C)c(/C=N/NC(=S)Nc2ccc(Cl)cc2Cl)c1C,?,18%,-103*,-16%,0%,?
Cc1cc2nc(-c3cccnc3SCC(=O)NCc3ccco3)[nH]c2cc1C,-2%,-31%,163,0%,18µM*,44%
CN(C)CCCNc1c2c(nc3ccccc13)CCC2,?,1%,-95*,10µM*,9%,2%
Cc1cccc(C)c1NC(=O)Nc1cccs1,9%,21%,-19,.,-8%,-16%
